A structure can be active in one record and inactive in another. Active and inactive are the calls of the source. The calls were made as follows: active = hit-call score of the fitted dose curve at least 0.9, where 1 is the maximum; inactive = score below 0.9.
molecular target: X-box-binding protein 1 (Homo sapiens) (UniProt P17861); assay: ATG_Xbp1_CIS: Attagene CIS-FACTORIAL HepG2 Assay for human X-box Binding Protein 1 (XBP1) (AID 2282972); settings: HepG2 XBP1 cis-element reporter, Attagene multiplex; actives raise or lower the signal
Sequence (P17861 whole entry, looked up): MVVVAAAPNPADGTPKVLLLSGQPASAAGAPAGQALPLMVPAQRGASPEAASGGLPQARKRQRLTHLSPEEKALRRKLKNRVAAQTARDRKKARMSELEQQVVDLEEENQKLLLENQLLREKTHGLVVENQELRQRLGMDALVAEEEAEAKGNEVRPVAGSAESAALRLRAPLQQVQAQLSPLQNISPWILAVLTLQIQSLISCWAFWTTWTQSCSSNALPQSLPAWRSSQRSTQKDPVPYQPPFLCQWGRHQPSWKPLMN
Procedure: ATG_CIS is a cell-based, multiplexed-readout assay that uses HepG2, a human liver cell line, with measurements taken at 24 hours after chemical dosing in a 24-well plate.ATG_Xbp1_CIS is one of 52 assay component(s) measured or calculated from the ATG_CIS assay. It is designed to make measurements of mRNA induction, a form of inducible reporter, as detected with fluorescence intensity signals by Reverse transcription polymerase chain reaction (RT-PCR) and Capillary electrophoresis technology.Data from the assay component ATG_Xbp1_CIS was analyzed into 1 assay endpoint. This assay endpoint, ATG_Xbp1_CIS, was analyzed with bidirectional fitting relative to DMSO as the negative control and baseline of activity. Using a type of inducible reporter, measures of mRNA for gain or loss-of-signal activity can be used to understand the reporter gene at the transcription factor-level as they relate to the gene XBP1. Furthermore, this assay endpoint can be referred to as a primary readout, because this assay has produced multiple assay endpoints where this one serves a reporter gene function. To generalize the intended target to other relatable targets, this assay endpoint is annotated to the dna binding intended target family, where the subfamily is basic leucine zipper.
Human liver HepG2 cells are transiently transfected with multiple reporter transcription units (MRTUs) in 6-well plates using FuGene 6 reagent (Roche; 3 ml FuGene/1 mg DNA). The MRTU constructs are regulated by a cis-regulating element (promoter). […] A major difference between the CIS and TRANS system is that in CIS activities of endogenous TFs are measured, whereas the TRANS assay evaluates changes in activities of exogenous, chimeric NR-Gal4 proteins. […] At the end of 24 hour incubation, total RNA was isolated using TriZol reagent (Invitrogen). The isolated RNA is then reverse-transcribed using oligo(dT) primer and Mo-MLV reverse transcriptase (Invitrogen) with DNAse I (Ambion) treatment for 30 min. The one-tenth of the produced cDNA was amplified by PCR using Taq DNA polymerase (Invitrogen) and two reporter sequence-specific primers. The PCR products were fluorescently labeled by primer extension with 6-arboxyfluorescein (6-FAM) 5'-labeled reporter sequence-specific primer (2 min at 95 C, 20 s at 68 C and 10 min at 72 C) and these products were digested with 5U of HpaI (New England Biolabs) for 2h at 37 C. The fragments were purified using Qiaquick PCR columns (Qiagen), analyzed on an ABI 3130xL genetic analyzer (Applied Biosystems) with peak positions identified by using a set of X-rhodamine (ROX)-labeled MapMarker1000 molecular weight standards (BioVentures). The raw capillary electrophoresis data was processed using Attagraph software (Attagene).

Compound | outcome | AC50
COP(=S)(OC)Oc1nc(Cl)c(Cl)cc1Cl | inactive | 
CC(Oc1ccc(Cl)cc1Cl)C(=O)O (stereo not given) | inactive | 
C#CCOS(=O)OC1CCCCC1Oc1ccc(C(C)(C)C)cc1 (stereo not given) | inactive | 
CCc1nn(C)c(C(=O)NCc2ccc(C(C)(C)C)cc2)c1Cl |  | 0.352 µM (active)
O=C(O)COc1nc(Cl)c(Cl)cc1Cl | inactive | 
CC(C)C1(C)N=C(c2nc3ccccc3cc2C(=O)O)NC1=O (stereo not given) | inactive | 
COc1ccc(C(c2ccc(OC)cc2)C(Cl)(Cl)Cl)cc1 | inactive | 28.3 µM (active)
COP(N)(=O)SC (stereo not given) | inactive | 
COc1nc(C)nc(NC(=O)NS(=O)(=O)c2ccccc2CCC(F)(F)F)n1 | inactive | 
N#CC(CCc1ccc(Cl)cc1)(Cn1cncn1)c1ccccc1 (stereo not given) | inactive | 
CCCCOC(=O)c1ccccc1C(=O)OCCCC | inactive | 
C=CCC1=C(C)C(OC(=O)C2C(C=C(C)C)C2(C)C)CC1=O (stereo not given) | inactive | 53.5 µM (active) [middle of 5 runs]
CN(C)C(=S)SSC(=S)N(C)C | inactive | 
CON(C)C(=O)Nc1ccc(Cl)c(Cl)c1 | inactive | 
CS/C(C)=N/OC(=O)N(C)SN(C)C(=O)O/N=C(\C)SC | inactive | 
CNC(=S)S | inactive | 
CCNc1nc(Cl)nc(NCC)n1 | inactive | 
COC(=O)C(C)Oc1ccc(Oc2ccc(Cl)cc2Cl)cc1 (stereo not given) | inactive | 

Compound | outcome | AC50
COC(=O)C=C(C)OP(=O)(OC)OC | inactive | 
CCNc1nc(Cl)nc(NC(C)C)n1 | inactive | 
CCCCNC(=O)OCC#CI | inactive | 45.5 µM (active)
Cc1ccc(-c2c(Cl)nc(C#N)n2S(=O)(=O)N(C)C)cc1 |  | 8.26 µM (active)
CC(C)Oc1cc(-n2nc(C(C)(C)C)oc2=O)c(Cl)cc1Cl | inactive | 
C=CC1(C)OC(=O)N(c2cc(Cl)cc(Cl)c2)C1=O (stereo not given) | inactive | 
OC(c1ccc(Cl)cc1)(c1cncnc1)c1ccccc1Cl (stereo not given) | inactive | 
N#Cc1cc(Br)c(O)c(Br)c1 |  | 31.6 µM (active)
Fc1ccc(Oc2ccnc3cc(Cl)cc(Cl)c23)cc1 | inactive | 
O=C(O)c1nc(Cl)ccc1Cl | inactive | 
C=CCC1=C(C)[C@@H](OC(=O)[C@@H]2[C@@H](C=C(C)C)C2(C)C)CC1=O | inactive | 
CC(C)(C)c1ccc(CSc2cnn(C(C)(C)C)c(=O)c2Cl)cc1 | inactive | 
Oc1ccccc1-c1ccccc1 | inactive | 
CCCCNC(=O)n1c(NC(=O)OC)nc2ccccc21 | inactive | 
COc1nc(NC(C)C)nc(NC(C)C)n1 | inactive | 
COC(=O)N(OC)c1ccccc1COc1ccn(-c2ccc(Cl)cc2)n1 | inactive | 
N#Cc1nn(-c2c(Cl)cc(C(F)(F)F)cc2Cl)c(N)c1S(=O)C(F)(F)F (stereo not given) | inactive | 15.3 µM (active)
Cc1cc(Cl)ccc1OCC(=O)O | inactive | 

Source: PubChem BioAssay (EPA / NIEHS)
